In PubChem BioAssay (NCI) one finds growth data, which are given here for 8 compounds.

This is part of a sample that, as a whole, favours compounds with a hit. Of some 83,000 tested, about 20% had one in any assay.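 Assay: single dose, 48 h. Readout: percent growth (0 = no net growth; negative = cell death). Active: <10.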 Values without a mark were called inactive. The source made the active and inactive calls.

Experiment in all cases: NCI-60 one-dose screen, 48 h (100 = growth as untreated, 0 = no growth, -100 = all killed)
Settings in all cases: 10 µM unless noted

Test [1] has as its system SK-MEL-2 melanoma.
For test [2], the system named is EKVX NSCLC.
For test [3], the system named is SN12C renal.
In test [4] the test system is UO-31 renal.
For test [5], the system named is TK-10 renal.
Test [6] deals with ACHN renal.
For test [7], the system named is CAKI-1 renal.
Test [8] has as its system A498 renal.
In test [9] the test system is CCRF-CEM leukemia.
Test [10] has as its system MOLT-4 leukemia.
The test system of test [11] is SR leukemia.
Test [12] relates to RPMI-8226 leukemia.
Test [13] concerns OVCAR-8 ovarian.
In test [14] the test system is OVCAR-5 ovarian.
Test [15] relates to OVCAR-4 ovarian.
In test [16] the test system is SK-OV-3 ovarian.
Test [17] deals with OVCAR-3 ovarian.
The subject of test [18] is HS 578T breast.
Test [19] relates to NCI/ADR-RES ovarian.
The subject of test [20] is IGROV1 ovarian.

Consider `CCCCOc1nc2c(C)cccc2cc1C1CNC(=O)c2ccccc2N1` (stereo unspecified), for which the growth is 62.8% in test [1]; 61.9% in test [2]; 70.9% in test [3]; 67.8% in test [4]; 98.7% in test [5]; 66.3% in test [6]. Further, the growth was 52.1% in [7]; 55.3% in test [8]; 34.3% in [9]; 39% in [10]; 18.1% in [11]; 57.5% in test [12]. Besides, the growth in [13] was 81.2%; in test [14], 112%; in test [15], 71.7%; in [16], 69.2%; in test [17] it was 20%; in [18], 69.7%. Besides, the growth in test [19] is 51.3%.
Turning to `CCN(CC)CCSc1c2ccc(Cl)cc2nc2ccc(OC)cc12`, the growth is 100% in [1]; 97.1% in test [2]; 90.1% in test [3]; 88.5% in test [4]; 84.1% in test [5]; 87.6% in test [6]. The growth was 91.3% in test [7]; 100% in test [8]; 12.7% in test [9]; 48.1% in test [10]; 12.1% in test [11]; 72.7% in test [12]. The growth was 88.5% in test [13]; 103% in [14]; 81% in test [15]; 86.5% in test [16]; 98.1% in [20]; 24.5% in test [17]. Also, the figures for the growth in test [18] and in [19] were 108% and 105%, respectively.
In the case of `O=C1CCCCN1CCCCC#Cc1ccccc1C#Cc1ccc([N+](=O)[O-])cc1`, the growth in test [1] is 5.87% (active); in test [2], 74.8%; in [3], 67.4%; in [4] it was 7.05% (active); in test [5], 80.6%; in [6], 34%. Besides, the growth in test [7] was 58.4%; in test [8] it was 59.7%; in test [9], 21.4%; in [10], 18.7%; in test [11] it was 18.1%; in test [12], 2.47% (active). The growth in [13] is 55.4%; in test [14], 60%; in [15] it was 60.2%; in test [16], 71.1%; in [20], -36.7% (active); in test [17] it was 56.3%. Also, the growth in test [18] was 69.4%; in [19] it was 43.4%.
Take `O=C(/C=C/CN1CCOCC1)Nc1cc2c(Nc3ccc(F)c(Cl)c3F)ncnc2cc1OCCOC(F)F`: the growth in [1] is 85.6%; in test [2], 24.8%; in [3], 34.4%; in [4], 22.9%; in test [5], 33.9%; in test [6] it was 14.2%. Further, the growth in [7] was 15.9%; in [8] it was -5.14% (active); in test [9], 94%; in [10], 69.5%; in test [11], 60.7%; in [12], 17.8%. In addition, the growth in test [13] is 49.6%; in test [14], 49.6%; in test [15], 54.7%; in [16], 11.8%; in [20], -11.1% (active); in [17], 48.9%. The growth was 23.1% in test [18] and 36.2% in [19].
For the compound `O=C1C2=C(C(=O)c3c(O)ccc(O)c31)N(c1cccnc1)Cc1ccccc1O2`, the growth in [1] is -42.6% (active); in test [2], 2.08% (active); in test [3], -43.8% (active); in test [4], -83.5% (active); in test [5] it was -99.2% (active); in test [6] it was -85.4% (active). In addition, the growth in [7] was -96.2% (active); in [8], 99%; in [9], -1.32% (active); in test [10], -18.5% (active); in [11], -10.1% (active); in test [12], -8.47% (active). In addition, the growth was 2.92% (active) in [13]; -39.6% (active) in test [14]; -95% (active) in test [15]; 53.8% in test [16]; -89.5% (active) in test [17]; 26.1% in test [18]. For the same compound, in [19], the growth was 13.4%.
As for `C=C1C(=O)O[C@H]2[C@H]1CC/C(COC(=O)NCc1ccc(OC)cc1)=C\CC[C@@]1(C)O[C@@H]21`, the growth in [1] is 53.4%; in [2], 75.9%; in test [3] it was 32.8%; in [4], 18.4%; in [5], 31.2%; in test [6], 4.28% (active). For the same compound, the growth in test [7] is 15%; in [8] it was 89.4%; in test [9] it was 3.72% (active); in test [10], 24.2%; in test [11], -1.29% (active); in test [12], 25.8%. Further, the growth in test [13] is 21.5%; in test [14] it was 78.2%; in [15], 41.2%; in test [16] it was 84.8%; in [17], 5.71% (active); in test [18], 59.2%. In test [19], the growth is 86.9%.
As for `NC(=O)c1c(NC(=O)c2ccc3c(c2)OCO3)sc2c1CCC(=O)C2`, the growth was -57.8% (active) in [1]; 5.58% (active) in test [2]; 8.18% (active) in test [3]; -93.4% (active) in [4]; -20.2% (active) in [5]; -57.7% (active) in test [6]. The growth in [7] is -80% (active); in test [8], -3.77% (active); in test [9], -33.3% (active); in test [10], -20.8% (active); in test [11], -19.6% (active); in test [12], -34.9% (active). Also, the growth was -15.9% (active) in [13]; -49.8% (active) in test [14]; -70.8% (active) in test [15]; -11.7% (active) in [16]; -17.1% (active) in test [20]; -47% (active) in [17]. Besides, the growth in test [18] was 16.7%; in [19], -6.35% (active).
Turning to `C/C(=N\NC(=O)CC#N)c1cc2cc(Cl)ccc2o1`, the growth in test [1] was 96.4%; in test [2], 33.6%; in [3] it was 93.1%; in test [4], 108%; in test [5], 114%; in test [6], 96.1%. The growth in [7] was 89.2%; in test [8], 111%; in [9], 70.2%; in test [10], 87.4%; in [11] it was 84.8%; in [12], 90.2%. The growth in test [13] is 109%; in test [14], 105%; in [15] it was 91.5%; in test [20], 96.8%; in test [17], 102%; in test [18] it was 14.9%. For the same compound, in test [19], the growth is 110%.
